# Screening results: PubChem BioAssay, several laboratories
# TWEAK Fn14 block: inhibitors of TWEAK-Fn14 signaling, primary screen, luciferase reporter cells, uHTS | TWEAK-stimulated Fn14 reporter cells, luciferase luminescence, 8 h | inhibition, % at 10 µM | AID 1159606, 2016 | actives 2% (n = 360,000); in the data active means inhibition above about 50%
# TROY NFkB inh: inhibitors of TROY-driven NF-kB signaling, primary screen, Q293 LMP1-TROYcd cells, NF-kB luciferase, uHTS; inhibition, % at 10 µM; actives 0.98% (n = 360,000); Q293 LMP1-TROYcd NF-kB luciferase reporter, 4 h; AID 1347056, 2019;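 active means compounds whose plate-normalised and pattern-corrected inhibition of the luciferase reporter signal at the single screening dose is 50% or more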
# TRAIL sens C8: viability loss with TRAIL in NB7+C8 cells, primary screen, TRAIL sensitizer project, cell-based, ATPlite luminescence | inhibition (viability loss, TRAIL sensitization), % at 10 µM | actives 1% (n = 360,000);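 active means compounds causing at least 50% loss of cell viability in the single-dose screen, relative to plate controls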
# aSyn 5UTR inh: MLPCN primary screen, SNCA 5' untranslated region | alpha-synuclein 5'UTR reporter, inhibitor activity | inhibition, % (tested at 7.5 µM) | actives 0.82% (n = 300,000); in the data active means inhibition above about 60%; inconclusive means no clear call, values can overlap the other calls;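 further: H4 neuroglioblastoma cells stably carrying SNCA 5'UTR luciferase fusion; 0% = DMSO wells and 100% = positive control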
# HSP90 refold inh: HSP90 inhibitors, primary screen, cell lysate, luminescence; AID 1789, 2009; Heat shock protein HSP 90 (rabbit reticulocyte lysate; luciferase refolding); Rabbit reticulocyte lysate, luciferase refolding luminescence, 3 h; actives 0.91% (n = 290,000); inhibition, % at 5.6 µM;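 active means inhibition above the screen-wide mean plus 3 SD, computed separately per campaign, cut at about 16% in these data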;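 further: 0% = DMSO wells and 100% = 60 µM geldanamycin wells; inhibitors lower the luminescence because luciferase stays unfolded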
# HIF-2a inh: HIF-2a reporter inhibitors, primary screen, luminescence, 786-0 RCC cells; inhibition, % at 18.8 µM; 786-0 RCC cells HIF-2a reporter, luciferase luminescence, overnight; actives 0.72% (n = 360,000);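 active means inhibition of the luminescence signal of 40% or more relative to plate controls, in a single-dose primary screen at 18.75 µM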
# Mdm2 MdmX conf: retested Mdm2-MdmX interaction blockers, confirmation, cell-based, luminescence, single concentration, set 2; shares compounds with HIF-2a inh; SaOS-2 split-luciferase Mdm2/MdmX complementation; inhibition, % at 8 µM; actives 99% (n = 740); AID 504601, 2011;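 active means mean inhibition of the luminescence signal across two replicates at or above 26 percent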
# Target sequence (O15151 whole entry, looked up): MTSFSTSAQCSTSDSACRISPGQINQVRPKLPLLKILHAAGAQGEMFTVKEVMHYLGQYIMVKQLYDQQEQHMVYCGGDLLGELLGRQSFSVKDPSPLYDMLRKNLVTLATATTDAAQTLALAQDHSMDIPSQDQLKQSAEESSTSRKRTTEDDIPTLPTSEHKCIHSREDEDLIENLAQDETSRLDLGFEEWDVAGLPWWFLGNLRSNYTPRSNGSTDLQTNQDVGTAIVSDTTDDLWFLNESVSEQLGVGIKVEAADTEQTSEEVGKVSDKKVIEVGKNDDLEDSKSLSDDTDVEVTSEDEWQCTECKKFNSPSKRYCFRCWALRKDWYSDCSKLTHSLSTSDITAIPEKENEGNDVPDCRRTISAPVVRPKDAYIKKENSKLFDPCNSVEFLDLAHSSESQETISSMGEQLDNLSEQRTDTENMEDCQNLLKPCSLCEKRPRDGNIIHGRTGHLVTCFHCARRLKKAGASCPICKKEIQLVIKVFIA
# Target sequence (Q00987 whole entry, looked up): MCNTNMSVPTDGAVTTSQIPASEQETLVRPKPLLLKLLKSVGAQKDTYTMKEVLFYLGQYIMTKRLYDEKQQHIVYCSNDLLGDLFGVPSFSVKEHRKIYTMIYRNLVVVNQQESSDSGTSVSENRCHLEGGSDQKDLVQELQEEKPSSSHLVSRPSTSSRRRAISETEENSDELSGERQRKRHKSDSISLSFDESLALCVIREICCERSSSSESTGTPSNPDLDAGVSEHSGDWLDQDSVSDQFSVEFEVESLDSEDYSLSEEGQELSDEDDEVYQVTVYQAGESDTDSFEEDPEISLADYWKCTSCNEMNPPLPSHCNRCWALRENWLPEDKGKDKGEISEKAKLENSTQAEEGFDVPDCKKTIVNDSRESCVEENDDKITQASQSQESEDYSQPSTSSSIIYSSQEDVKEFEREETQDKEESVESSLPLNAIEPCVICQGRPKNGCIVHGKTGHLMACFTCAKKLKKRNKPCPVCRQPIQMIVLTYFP
# HIF-2a inh conf: HIF-2a reporter inhibitor retest, confirmation, luminescence, 786-0 RCC cells; shares compounds with HIF-2a inh; inhibition, % at 18.8 µM; AID 651580, 2012; HIF-2a luciferase reporter luminescence, overnight; actives 56% (n = 1,800);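 active means mean inhibition across four replicates of at least 40 percent at the single tested concentration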
# HIF-1a cs: HIF-1a luciferase reporter signal reduction – MiaPaCa-2 cells, single concentration, counter-screen for HIF-2a inhibitor project, confirmation; shares compounds with HIF-2a inh; MiaPaCa-2 HIF-1a luciferase reporter, desferoxamine, overnight; inhibition, % at 18.8 µM; actives 72% (n = 1,800); AID 651589, 2012;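 active means mean inhibition of the reporter signal across four replicates at the single tested dose of 50% or more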
# * = called active by the depositor; ? = inconclusive; / = no result given. Hits are enriched below; roughly 3.9% of the tested compounds scored in any of these assays.
SMILES,TWEAK Fn14 block,TROY NFkB inh,TRAIL sens C8,aSyn 5UTR inh,HSP90 refold inh,HIF-2a inh,HIF-2a inh conf,HIF-1a cs,others
Cc1ccccc1/C=N/Nc1nc2ccccc2[nH]1,7,-29,1,-115,5,-263,/,/,
Oc1[nH]c2ccc(Br)cc2c1N=NC(=S)N1CCOCC1,105*,49,42,39,6,68*,/,/,Mdm2 MdmX conf=99*
COc1ccc(CCNC(=O)CCN2C(=O)c3cccc4cccc(c34)C2=O)cc1OC,-10,19,-4,13,3,-9,/,/,
Nc1nc(F)nc2c1ncn2[C@@H]1O[C@H](CO)[C@@H](O)[C@H]1O,87*,51*,57*,122*,/,57*,55*,107*,
Cc1cc(NC(=O)c2ccc3sc([C@@H]4O[C@H](CO)[C@H](O)[C@H](O)[C@H]4O)nc3c2)no1,-3,2,3,/,/,-10,/,/,
COc1cccc(C(Nc2ccccc2)c2ccc3ccc(C)nc3c2O)c1 (stereo not drawn),/,/,8,/,/,-98,/,/,
CC1=C/C(=N\OS(=O)(=O)c2ccccc2)C(C)=CC1=O,-24,0,-4,/,1,65*,/,/,Mdm2 MdmX conf=103*
CCOC(=O)c1ccc(Nc2nc(N)c3cc(OC)c(OC)cc3n2)cc1,-10,-54,15,-104,-3,-44,/,/,Mdm2 MdmX conf=61*
OCCCCCCNc1ccc(CCO)cc1,4,6,-11,/,/,-24,/,/,
CCC(=O)Oc1ccc(NC(=O)c2ccco2)cc1,-16,-29,-1,-15,1,-25,/,/,
O=C(CCl)Nc1cccc(S(=O)(=O)N2CCCCCC2)c1,17,3,14,-92,0,46*,3,67*,
Cc1cccc(CS(=O)(=O)c2ncc(Cl)c(C(=O)Nc3nnc(C(C)C)s3)n2)c1,101*,55*,95*,-98,5,82*,/,/,Mdm2 MdmX conf=103*
Cn1ncc2c(O/N=C(\N)c3ccc(C(F)(F)F)cc3)ncnc21,-17,13,95*,-16,3,94*,-13,-51,
N#C/C(=C\c1cccc([N+](=O)[O-])c1)C(=O)NCc1ccc(Cl)cc1,9,-16,5,/,0,66*,60*,106*,
NC(=O)COc1ccccc1C1=NO[C@@](CC(=O)O)(C(=O)Nc2ccc3c(c2)OCCO3)C1,-1,7,-10,-8,-9,9,/,/,
O=C1CC(=O)N(Cc2ccco2)C(=O)N1,4,1,-2,4,2,8,/,/,
O=C(NCCC1CCCCN1S(=O)(=O)c1ccc(F)cc1)C(=O)NCc1ccncc1 (stereo not drawn),0,-4,0,40,/,43*,-3,31,
O=C(O)CCn1cc(/C=C/C(=O)c2ccc(Cl)cc2)c(-c2ccc(Br)cc2)n1,60*,18,0,/,-6,54*,21,43,
CCn1nc(C)cc1-c1nnc(Sc2ncc([N+](=O)[O-])s2)n1C,17,-6,9,-14,7,96*,/,/,Mdm2 MdmX conf=103*
CCOC(=O)C1CCCCN1C(=O)CCc1c(C)nc2ncnn2c1C (stereo not drawn),21,-3,-20,?,-3,63*,49*,28,
O=C(Nc1nc(-c2ccc(-c3ccccc3)cc2)cs1)c1cc([N+](=O)[O-])ccc1N1CCOCC1,17,5,2,-20,1,62*,-78,-7,
COCCC(=O)N1CCOCC1c1cc(C(=O)NCc2ccccc2)no1 (stereo not drawn),13,5,-4,/,/,-4,/,/,
O=C(Nc1cccnc1)c1sc2cccc(F)c2c1Cl,47,-25,6,-166,-3,-304,/,/,
Nc1ccn(CCCN2CCN(C(=O)C3CC3)CC2)c(=O)n1,4,7,-1,/,/,8,/,/,
COc1ccc(/C=C/C(=O)CC(O)(c2ccccc2)C(F)(F)F)cc1 (stereo not drawn),29,-36,0,-16,1,17,/,/,
SMILES,TWEAK Fn14 block,TROY NFkB inh,TRAIL sens C8,aSyn 5UTR inh,HSP90 refold inh,HIF-2a inh,HIF-2a inh conf,HIF-1a cs,others
Cc1cc(C)n(S(=O)(=O)/C=C/c2ccccc2)n1,15,3,-6,-56,5,23,/,/,Mdm2 MdmX conf=93*
CC1CCc2c(sc3nc(C(C)(C)C)nc(N4CCN(C(=O)CCl)CC4)c23)C1 (stereo not drawn),2,1,94*,45,5,43*,33,106*,
COc1ccc(-c2oc3c(c2C#CC2(O)CCCCC2)C(OC)CCC3)cc1 (stereo not drawn),11,6,2,/,/,24,/,/,
Cc1ccc(-c2nc3ccccc3s2)cc1S(=O)(=O)N1CCOCC1,11,37,11,-66,2,-87,/,/,
CCN(C(=O)CSc1nc(C)nc2sc(C)c(C)c12)c1ccc(F)cc1,-5,15,25,/,/,9,/,/,
Cc1ccc(-c2cc(NC=O)c3ncc(-c4cnn(C)c4)n3c2)cc1,2,-19,4,/,/,-41,/,/,
Cc1ccc(-c2nc(-c3ccncc3)no2)cc1Cl,-10,-39,1,-99,1,-318,/,/,
CC1CN(C(=O)COC(=O)[C@@H](NC(=O)c2ccccc2Cl)C(C)C)CC(C)O1 (stereo partly drawn),8,7,-13,/,/,4,/,/,
O=C1CC[C@@H](C(=O)N2CSC[C@@H]2C(=O)Nc2cccc(C(F)(F)F)c2)N1,-11,-6,-9,/,/,-9,/,/,
c1cc(N2CCOCC2)ccc1-c1ccc2nncn2c1,90*,86*,-2,/,/,38*,17,-14,
